Assay [1] is described as follows: Cell Viability - BJ (AID 421; calls by dose curve;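 also: potency is read from the fitted curve at half-maximal effect; cells exposed to compound for 40 hours at 37 °C before readout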). As to conditions: BJ fibroblast viability, qHTS. In outline: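 Quantitative HTS: ATP depletion in BJ cells after 40 hr compound exposure in complete culture medium, detected with CellTiter-Glo; AC50 from standard Hill fits.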
On the technique in general: In qHTS, concentration-response curves come from the screen itself.

Assay [2] can be described thus: Cell Viability - Hek293 (AID 427;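 active = compounds whose dose-response curve shows a full or clear partial loss of cell viability, called from curve shape rather than a numeric limit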;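 also: potency is read from the fitted curve at half-maximal effect; cells exposed to compound for 40 hours at 37 °C before reading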). The settings on record: qHTS. In outline: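 AC50 values derive from Hill-modelled concentration-response of ATP-based luminescence, normalized between DMSO-only and 100 uM tamoxifen controls. Cells were exposed in complete culture medium for 40 hr at 37 °C before detection.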
A short description of assay [3]: Cell Viability - HUV-EC-C (AID 542). Also: % is scaled to controls: 0 for no effect and ±100 for the full control effect; nearly all actives have a fitted effect of over 35% in size. As to conditions: HUV-EC-C endothelial cell viability, qHTS; series mostly up to 92.2 µM. In outline:
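Cells were seeded at 1000 per well and incubated 5 hr at 37 °C before compound addition. After 40 hr at 37 °C, CellTiter-Glo reagent was added for 20 min and luminescence read. AC50 values came from Hill-equation modelling.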

The nature of assay [4]: Cellular Toxicity (caspase-3) HUV-EC-C (AID 656). The settings on record: HUV-EC-C cells, caspase-3 activation (apoptosis), vehicle = 0, 100 µM tamoxifen = 100%; series mostly up to 92.2 µM. In outline: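 Concentration-dependent caspase 3/7 induction was assessed in HUV-EC-C cells exposed for 16 hours. Data scaled between DMSO and tamoxifen (100 uM) controls.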
Assay [5] in a line: Cellular Toxicity (caspase-3) MRC-5 (AID 659). As to conditions: MRC-5 cells, luminescence, normalized: DMSO 0%, 10 µM staurosporine 100%; series mostly up to 91.7 µM. In outline: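 Apoptosis readout in MRC-5 cells: luciferase light generated after caspase 3/7 cleaves a peptide-aminoluciferin substrate, measured post 16 hr compound incubation at 37 °C.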
The nature of assay [6]: Cellular Toxicity (caspase-3) Mesangial (AID 660).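 Also: combined caspase 3 and 7 activity read by Caspase-Glo luminescence; cells exposed to compound for 16 h before the caspase read.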 As to conditions: mesangial cells, normalized: DMSO 0%, 100 µM tamoxifen 100%; series mostly up to 91.7 µM. In outline: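 Seed cells derived from normal human renal glomeruli, incubate 5 h, add compounds across concentrations and incubate 16 h at 37 °C. Caspase 3/7 activation is then quantified by luciferase light, with AC50 derived by Hill modeling.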

Assay [7] in a line: Cellular Toxicity (caspase-3) SK-N-SH (AID 661). As to conditions: SK-N-SH caspase-3 activation, qHTS; series mostly up to 91.7 µM. In outline:
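Cells were seeded and incubated 5 hr at 37 °C, dosed with compound over a concentration range for 16 hr, then given Caspase-Glo 3/7 reagent for 1 hr at room temperature before luminescence reading.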

Assay [8] in a line: Cellular Toxicity (caspase-3) Hek293 (AID 664).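 Also: cells exposed to compound for 16 h at 37 °C before readout.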 The settings on record: HEK293 caspase-3 activation, DMSO = 0%, 100 µM tamoxifen = 100%; at 92.2 µM (top of the series). In outline:
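qHTS, HEK293 (human embryonic kidney), 16 h cpd exposure in complete medium. Caspase-3/7 activation = luminescence increase; normalized to DMSO/100 uM tamoxifen; Hill-fit AC50.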

A short description of assay [9]: Cellular Toxicity (caspase-3) NIH 3T3 (AID 666).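 Also: caspase signal read after 16 h compound exposure; 0% = DMSO basal and 100% = 100 µM tamoxifen stimulation.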 As to conditions: NIH 3T3 caspase-3 activation, apoptosis/toxicity; series mostly up to 92.2 µM. In outline: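 Cells were plated at 1000 per well and incubated 5 hr at 37°C, then compound was added for 16 hr. Caspase-Glo 3/7 reagent followed for 20 min at room temperature before luminescence was read.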
A short description of assay [10]: MultiTox-Fluor Cytotoxicity Assay - LYMP1-001 - Dead Cells (AID 946).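 Also: 0% = DMSO and 100% = tetraoctylammonium bromide.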 As to conditions: LYMP1-001 lymphoblastoid cells, dead-cell protease fluorescence; series mostly up to 92.2 µM. In outline:
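In this qHTS, 15 uM tetraoctylammonium bromide defined 100% and DMSO defined basal activity. Lymphoblastoid cells (LYMP1-001, 2500 per well) received compound for 16 hr at 37 C before a fluorogenic dead-cell substrate readout at 485/520 nm.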

A short description of assay [11]: Cell Viability - LYMP1-002 - Assay at 16 hr (AID 948).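 Also: 0% = DMSO alone and full effect = 92 µM tetraoctylammonium bromide.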 The settings on record: LYMP1-002 lymphoblastoid cell viability; series mostly up to 92.2 µM. In outline:
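In this qHTS, lymphoblastoid LYMP1-002 cells (human) receive compounds for 16 hr at 37 C. Viability is taken from CellTiter-Glo ATP luminescence, and AC50 derives from standard Hill fits.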

Assay [12] can be described thus: Cell Viability - LYMP2-013 (AID 970).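 Also: cells exposed to compound for 24 h at 37 °C; 0% = DMSO only and full inhibition = tetraoctylammonium bromide control; nearly all actives have a fitted effect of over 55% in size.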 As to conditions: LYMP2-013 lymphoblastoid cells viability; series mostly up to 92.2 µM. In outline: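 Cytotoxicity is scored as a concentration-dependent drop in intracellular ATP in human lymphoblastoid cells after 24 hr compound exposure at 37 C. ATP is quantified by luciferase luminescence, and AC50 values come from Hill-equation modeling.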

A short description of assay [13]: Cell Viability - LYMP2-019 (AID 973).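 Also: cells exposed to compound for 24 h at 37 °C; 0% = DMSO alone and full effect = 92 µM tetraoctylammonium bromide; nearly all actives have a fitted effect of over 55% in size.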 The settings on record: LYMP2-019 lymphoblastoid cell line viability; series mostly up to 92.2 µM. In outline: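 Cytotoxicity is scored as a concentration-dependent drop in cellular ATP after cells (2500/well) receive compound for 24 hr at 37 C. Tetraoctylammonium bromide serves as positive control.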
A short description of assay [14]: Cell Viability - LYMP2-026 (AID 989).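 Also: cells exposed to compound for 24 h at 37 °C; % is scaled to controls: 0 for no effect and ±100 for the full control effect; nearly all actives have a fitted effect of over 50% in size.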 As to conditions: LYMP2-026 lymphoblastoid cell viability, qHTS; series mostly up to 92.2 µM. In outline: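 Cells are seeded at 2500 per well and held 5 hr at 37 C. Compounds are added in concentration series for 24 hr, then CellTiter-Glo reagent is applied and luminescence read.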
Assay [15] is described as follows: qHTS assay for small molecule agonists of retinoid X receptor alpha signaling (AID 588544; calls by dose curve;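 as to activation: 0% = DMSO basal wells and 100% = reference agonist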). The settings on record: HEK293T RXRa-UAS-bla, beta-lactamase reporter, 18 h; 530 nm emission.
Assay [16] concerns the target Retinoic acid receptor RXR-alpha (Homo sapiens) (UniProt P19793). The assay is described as above. The settings on record: HEK293T RXRa-UAS-bla, beta-lactamase reporter, 18 h; series mostly up to 76.7 µM.
The nature of assay [17]: qHTS assay for small molecule antagonists of retinoid X receptor alpha signaling (AID 588546).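 Also: cells stimulated with 9-cis-retinoic acid as agonist; % is scaled to controls: 0 for no effect and ±100 for the full control effect.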 The settings on record: HEK293T RXRa-UAS-bla, beta-lactamase ratio, antagonist mode; measured here: W530 green channel, cytotoxicity proxy. In outline:
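Beta-lactamase reporter inhibition, read as CCF4 fluorescence ratio (ex 405, em 460/530 nm) after 2 h at RT. HEK293T UAS-bla cells, 2500/well, were stimulated with 9-cis-RA at 500 or 100 nM final alongside test compound for 18 h at 37 C.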

The target in assay [18] is Peroxisome proliferator-activated receptor alpha (Homo sapiens) (UniProt Q07869). The assay is described as follows: qHTS assay for small molecule agonists of the peroxisome proliferator-activated receptor alpha (PPARalpha) signaling pathway (AID 651778). Also: % of control where 0% means no effect. The settings on record: PathHunter PPARalpha complementation, chemiluminescence, 6 h; stronger effect = higher value. In outline: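 Cells plated at 2,000/well and held overnight at 37 C, 5% CO2, then compound added by pin tool for 6 hr; after PathHunter detection reagent and 60 min at room temperature, chemiluminescence from enzyme complementation was read.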

Assay [19] in a line: qHTS assay for small molecule agonists of the antioxidant response element (ARE) signaling pathway measured by Nrf2-dependant transcriptional activity - cell viability counter screen (AID 720653; active = well fitted curve in the direction sought with a large enough effect in the repeat runs; an effect the other way counts as inactive or inconclusive; also: % is scaled to controls: 0 for no effect and ±100 for the full control effect). As to conditions: ARE-bla HepG2 viability, CellTiter-Glo ATP luminescence, 16 h; stronger effect = lower value. In outline: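 ARE-bla HepG2 cells (2,000/well) rested 5 hrs at 37C/5% CO2, then exposed to compounds in DMSO for 16 hrs. Viability was read in the same wells as intracellular ATP by luminescence, 30 min at room temperature after reagent addition.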

A short description of assay [20]: qHTS assay for cell viability of the p53RE-bla HCT-116 cell line (AID 743292). Also: % is scaled to controls: 0 for no effect and ±100 for the full control effect; nearly all actives have a fitted effect of over 55% in size. As to conditions: p53RE-bla HCT-116 viability, ATP luminescence, 16 h; series mostly up to 95 µM. In outline: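 In this qHTS counter-screen, metabolically competent p53RE-bla HCT-116 cells were counted via their ATP content. Compounds were applied for 16 h at 37 C and luciferase-coupled luminescence was measured.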

Results filed as inconclusive are left out. Calls of active or inactive are those of the source. Unless noted, calls follow the shape of the dose curve; as a rule, active = well fitted curve in the direction sought with a large enough effect; inconclusive = small, poorly fitted or top-dose-only effect, or another doubt; inactive = no such curve, though single readings can be large; an effect the other way counts as inactive or inconclusive. Some results are limits rather than exact numbers.

These results are taken from PubChem BioAssay (NCATS).

Sequence of Retinoic acid receptor RXR-alpha (Homo sapiens) (P19793 whole entry, looked up): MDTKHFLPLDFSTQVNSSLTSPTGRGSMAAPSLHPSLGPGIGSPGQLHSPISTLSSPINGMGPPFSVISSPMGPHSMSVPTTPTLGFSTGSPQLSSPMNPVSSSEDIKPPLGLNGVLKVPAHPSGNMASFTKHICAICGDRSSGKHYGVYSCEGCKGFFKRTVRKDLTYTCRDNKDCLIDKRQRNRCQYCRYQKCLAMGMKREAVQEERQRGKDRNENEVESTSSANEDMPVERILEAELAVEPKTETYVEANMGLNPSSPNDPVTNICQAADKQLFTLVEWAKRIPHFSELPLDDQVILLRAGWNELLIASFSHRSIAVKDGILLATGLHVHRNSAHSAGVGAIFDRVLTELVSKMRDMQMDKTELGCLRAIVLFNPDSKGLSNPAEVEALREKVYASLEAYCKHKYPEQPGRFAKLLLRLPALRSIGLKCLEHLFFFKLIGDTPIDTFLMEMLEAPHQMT
Sequence of Peroxisome proliferator-activated receptor alpha (Homo sapiens) (Q07869 whole entry, looked up): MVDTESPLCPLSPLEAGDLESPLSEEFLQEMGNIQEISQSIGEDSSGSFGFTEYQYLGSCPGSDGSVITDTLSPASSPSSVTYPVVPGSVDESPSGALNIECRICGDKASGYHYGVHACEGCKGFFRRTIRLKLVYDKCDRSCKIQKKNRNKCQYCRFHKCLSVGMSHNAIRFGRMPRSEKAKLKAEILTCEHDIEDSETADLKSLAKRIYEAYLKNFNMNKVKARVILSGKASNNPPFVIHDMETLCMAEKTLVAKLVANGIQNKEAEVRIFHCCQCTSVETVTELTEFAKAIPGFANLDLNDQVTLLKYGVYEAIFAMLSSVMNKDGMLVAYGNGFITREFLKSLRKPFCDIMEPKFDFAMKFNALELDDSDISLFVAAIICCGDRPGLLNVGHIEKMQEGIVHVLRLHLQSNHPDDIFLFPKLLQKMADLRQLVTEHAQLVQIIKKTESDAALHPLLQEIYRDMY

For `ClCC(Cl)Cl`, the Potency in assay [1] and in [2] was > 92 µM (inactive) in each case. Further, the Potency result in [3], in assay [7], in assay [9], in assay [12], in assay [13] and in assay [14] was “inactive” in each case. Further, the Potency result in assay [20] was “inactive”. Besides, the molecule was called inactive in assay [4], in assay [5], in [6], in [10], in assay [11] and in assay [16]. Besides, the caspase-3 activation in assay [8] was -0.541% (inactive). For the same molecule, the max response was -11.1% in assay [15], 2.25% in assay [17], 4.99% (inactive) in assay [18] and -5.62% (inactive) in [19].
In the case of `O=C(O)C(Cl)Br` (stereo not given), the Potency in assay [1] and in assay [2] was > 92 µM (inactive) each time. Further, the Potency result in [3], in assay [7], in assay [9], in assay [12], in assay [13] and in assay [14] was “inactive” each time. For the same molecule, the Potency entry in [20] is “inactive”. Moreover, the molecule was classed as inactive in assay [4], in assay [5], in [6], in [10], in assay [11] and in assay [16]. Further, the caspase-3 activation in assay [8] was 0.0973% (inactive). For the same molecule, the max response in assay [15] was -0.567%; in [17] it was -6.53%; in assay [18] it was -0.46% (inactive); in assay [19] it was 3.95% (inactive).
Take `O=S(=O)(O)F`: the Potency in assay [1] and in assay [2] was > 92 µM (inactive) each time. The Potency entry in [3], in assay [7], in [9], in assay [12], in assay [13] and in assay [14] was “inactive” each time. In assay [20], the Potency entry is “inactive”. The outcome in assay [4], in assay [5], in assay [6], in assay [10], in [11] and in assay [16] was inactive. Further, the caspase-3 activation in assay [8] is 4.29% (inactive). Moreover, the max response was -13.3% in assay [15], -2.92% in [17], -0.405% (inactive) in [18] and -6.55% (inactive) in assay [19].
In the case of `[O-][Cl+]O`, the Potency in assay [1] and in assay [2] was > 92 µM (inactive) throughout. In addition, the Potency result in assay [3], in assay [7], in [9], in assay [12], in [13] and in assay [14] was “inactive” in each case. In addition, the Potency entry in [20] was “inactive”. Also, the outcome in [4], in [5], in [6], in assay [10], in assay [11] and in assay [16] was inactive. Also, in assay [8], the caspase-3 activation was 1.6% (inactive). In addition, the max response in assay [15] was -9.53%; in assay [17] it was 0.141%; in [18] it was 0.737% (inactive); in assay [19], 3.42% (inactive).
`BrCC(Br)C1CCC(Br)C(Br)C1` (stereo not given): the Potency in assay [1] and in assay [2] was > 92 µM (inactive) in each case. In addition, the Potency result in [3], in assay [7], in assay [9], in [12], in assay [13] and in assay [14] was “inactive” throughout. Further, the Potency entry in [20] is “inactive”. Also, the result in [4], in assay [5], in assay [6], in assay [10], in assay [11] and in assay [16] was inactive. For the same molecule, in [8], the caspase-3 activation is 6.64% (inactive). Further, the max response in assay [15] was 6.74%; in assay [17], -6.79%; in [18], 4.79% (inactive); in [19], -1.58% (inactive).
